From PubChem BioAssay
Calls of active or inactive are those of the source.

Assays:
[1] = binders of probe aFSTL3 on microarray, primary screen, stem cell growth factor project, biochemical, small-molecule microarray, fluorescence 635/667 (AID 1064); details: higher = more signal;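 note: measures binding of the biotinylated anti-FSTL3 antibody to printed compounds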
[2] = binders from COS7 lysate, DM2A8 probe, primary screen, torsin A project, cell lysate, small-molecule microarray, fluorescence 635/667 (AID 1065); details: higher = more signal, COS7 lysate expressing mutant human TOR1A
[3] = binders of probe aFGF2 on microarray, primary screen, stem cell growth factor project, biochemical, small-molecule microarray, fluorescence 635/667 (AID 1067); details: higher = more signal;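 note: measures binding of biotinylated aFGF2 protein to printed compounds on slides; z-score merges feature fluorescence and signal-to-noise across triplicate slides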
[4] = binders of probe aFGF10 on microarray, primary screen, stem cell growth factor project, biochemical, small-molecule microarray, fluorescence 635/667 (AID 1071); details: higher = more signal;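 note: score merges 667 nm spot intensity and signal to noise from triplicate slides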
[5] = biological target: Neurogenic locus notch homolog protein 2 (Homo sapiens) (UniProt Q04721); assay: Notch2 binders on small-molecule microarrays, primary screen, biochemical, small-molecule microarray, 635 nm fluorescence, stem cell growth factors (AID 1073); details: Notch2 binding, higher = more signal
Neurogenic locus notch homolog protein 2 (Homo sapiens), sequence (Q04721 whole entry, looked up, canonical isoform): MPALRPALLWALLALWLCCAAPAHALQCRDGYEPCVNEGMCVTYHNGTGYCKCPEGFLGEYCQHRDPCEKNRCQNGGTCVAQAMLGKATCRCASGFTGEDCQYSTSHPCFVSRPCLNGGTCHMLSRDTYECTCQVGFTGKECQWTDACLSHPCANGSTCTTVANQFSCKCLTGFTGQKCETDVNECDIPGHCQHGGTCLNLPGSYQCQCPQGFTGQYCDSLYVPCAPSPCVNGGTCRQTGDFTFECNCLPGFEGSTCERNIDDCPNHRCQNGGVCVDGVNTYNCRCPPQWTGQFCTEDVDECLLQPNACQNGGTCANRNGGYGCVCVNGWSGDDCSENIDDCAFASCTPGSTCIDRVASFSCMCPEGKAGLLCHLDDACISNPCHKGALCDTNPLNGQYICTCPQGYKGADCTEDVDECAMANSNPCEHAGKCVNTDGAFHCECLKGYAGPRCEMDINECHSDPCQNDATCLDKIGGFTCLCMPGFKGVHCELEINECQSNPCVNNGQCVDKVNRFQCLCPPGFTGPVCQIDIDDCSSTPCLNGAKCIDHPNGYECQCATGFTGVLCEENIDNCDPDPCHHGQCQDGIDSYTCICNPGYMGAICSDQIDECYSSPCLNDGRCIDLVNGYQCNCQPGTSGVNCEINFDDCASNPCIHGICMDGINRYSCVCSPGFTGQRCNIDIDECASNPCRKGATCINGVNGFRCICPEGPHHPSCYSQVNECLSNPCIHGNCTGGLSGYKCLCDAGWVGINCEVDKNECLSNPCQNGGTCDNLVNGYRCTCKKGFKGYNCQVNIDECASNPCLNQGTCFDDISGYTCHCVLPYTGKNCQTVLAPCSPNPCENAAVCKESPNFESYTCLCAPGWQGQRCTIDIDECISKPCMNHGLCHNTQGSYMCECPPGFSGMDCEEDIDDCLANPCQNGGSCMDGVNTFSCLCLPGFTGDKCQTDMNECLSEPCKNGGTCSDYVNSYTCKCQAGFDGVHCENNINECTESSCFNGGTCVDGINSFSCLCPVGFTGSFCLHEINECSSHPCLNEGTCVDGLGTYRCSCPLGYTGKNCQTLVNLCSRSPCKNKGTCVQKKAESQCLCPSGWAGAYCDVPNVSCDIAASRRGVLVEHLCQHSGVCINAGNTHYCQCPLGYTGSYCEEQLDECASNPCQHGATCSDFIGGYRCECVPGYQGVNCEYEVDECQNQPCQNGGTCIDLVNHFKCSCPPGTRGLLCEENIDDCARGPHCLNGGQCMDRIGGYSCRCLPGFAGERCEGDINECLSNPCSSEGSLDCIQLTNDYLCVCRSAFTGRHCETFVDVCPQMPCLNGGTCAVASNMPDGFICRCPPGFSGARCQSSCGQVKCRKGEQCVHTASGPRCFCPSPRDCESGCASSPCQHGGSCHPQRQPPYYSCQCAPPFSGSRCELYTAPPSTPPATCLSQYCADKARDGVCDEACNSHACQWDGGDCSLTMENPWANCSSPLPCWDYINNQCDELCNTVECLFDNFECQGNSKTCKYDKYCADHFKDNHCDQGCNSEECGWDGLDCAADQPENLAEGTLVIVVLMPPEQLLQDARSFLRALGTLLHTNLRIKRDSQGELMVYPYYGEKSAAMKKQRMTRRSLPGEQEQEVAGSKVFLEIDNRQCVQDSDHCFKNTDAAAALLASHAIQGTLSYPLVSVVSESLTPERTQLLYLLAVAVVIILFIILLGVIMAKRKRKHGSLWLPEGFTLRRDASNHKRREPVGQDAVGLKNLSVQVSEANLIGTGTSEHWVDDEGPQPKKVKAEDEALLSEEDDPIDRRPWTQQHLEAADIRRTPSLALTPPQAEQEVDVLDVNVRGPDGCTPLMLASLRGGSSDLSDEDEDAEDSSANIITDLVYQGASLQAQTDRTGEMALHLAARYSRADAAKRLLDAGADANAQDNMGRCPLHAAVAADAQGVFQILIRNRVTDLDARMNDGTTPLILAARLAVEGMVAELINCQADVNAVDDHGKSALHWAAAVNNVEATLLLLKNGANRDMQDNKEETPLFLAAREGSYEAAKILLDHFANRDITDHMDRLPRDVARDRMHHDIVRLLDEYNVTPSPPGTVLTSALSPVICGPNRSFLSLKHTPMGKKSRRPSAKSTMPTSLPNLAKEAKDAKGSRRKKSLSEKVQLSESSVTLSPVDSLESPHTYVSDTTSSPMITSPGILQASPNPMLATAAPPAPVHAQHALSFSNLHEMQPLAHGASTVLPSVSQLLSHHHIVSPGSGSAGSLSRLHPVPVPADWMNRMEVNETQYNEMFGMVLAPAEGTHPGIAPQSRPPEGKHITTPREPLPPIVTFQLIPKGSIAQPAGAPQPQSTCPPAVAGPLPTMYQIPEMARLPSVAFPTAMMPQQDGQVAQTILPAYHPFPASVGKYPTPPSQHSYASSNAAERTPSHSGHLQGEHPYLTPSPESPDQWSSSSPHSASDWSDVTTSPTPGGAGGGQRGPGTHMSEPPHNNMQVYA

[6] = biological target: Pro-neuregulin-1, membrane-bound isoform (Homo sapiens) (UniProt Q02297); assay: NRG1 binders on small-molecule microarrays, primary screen, psychiatric disease protein project, biochemical, small-molecule microarray, fluorescence 635/667 (AID 1075); details: NRG1 binding, 635 nm fluorescence, higher = more signal;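 note: score combines 667 nm spot fluorescence with signal to noise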
Pro-neuregulin-1, membrane-bound isoform (Homo sapiens), sequence (Q02297 whole entry, looked up, the tested form may be a part, canonical isoform): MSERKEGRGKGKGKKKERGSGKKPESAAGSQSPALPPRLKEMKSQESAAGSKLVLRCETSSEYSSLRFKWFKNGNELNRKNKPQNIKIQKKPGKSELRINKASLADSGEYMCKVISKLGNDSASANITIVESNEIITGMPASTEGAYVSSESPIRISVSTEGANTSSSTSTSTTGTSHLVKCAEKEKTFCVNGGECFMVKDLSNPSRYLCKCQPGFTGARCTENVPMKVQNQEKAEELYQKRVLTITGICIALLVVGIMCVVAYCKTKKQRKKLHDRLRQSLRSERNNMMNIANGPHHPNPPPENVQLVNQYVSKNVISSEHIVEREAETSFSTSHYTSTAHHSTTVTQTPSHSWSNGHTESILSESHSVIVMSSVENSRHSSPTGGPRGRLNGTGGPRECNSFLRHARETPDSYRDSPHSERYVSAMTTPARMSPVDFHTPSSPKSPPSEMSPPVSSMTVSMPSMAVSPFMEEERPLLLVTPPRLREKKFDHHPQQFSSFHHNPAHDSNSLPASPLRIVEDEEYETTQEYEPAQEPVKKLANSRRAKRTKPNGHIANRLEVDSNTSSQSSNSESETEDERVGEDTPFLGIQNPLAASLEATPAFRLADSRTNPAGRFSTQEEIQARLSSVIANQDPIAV

[7] = system: Neuregulin-1 EGF-like domain; assay: binders of neuregulin-1 EGF-like domain, primary screen, biochemical, small-molecule microarray, 635 nm fluorescence (AID 1081); details: small-molecule microarray binding, higher = more signal;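 note: binding of the protein to compounds printed on small-molecule microarray slides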
[8] = FRG1 promoter luciferase signal modulators, primary screen, FRG1 inhibition for FSHD, cell-based, C2C12 myotubes, firefly/Renilla luciferase, luminescence (AID 1084); details: higher = more signal, called active from +8 up or from −8 down
[9] = binders of probe aFST on microarray, primary screen, stem cell growth factor project, biochemical, small-molecule microarray, fluorescence 635/667 (AID 1086); details: higher = more signal;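 note: score merges 667 nm fluorescence with signal-to-noise of each printed compound spot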
[10] = binders of probe aHhip on microarray, primary screen, stem cell growth factor project, biochemical, small-molecule microarray, fluorescence 635/667 (AID 1087); details: higher = more signal;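 note: score merges spot fluorescence at 667nm with spot signal to noise ratio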

Compound | composite z-score [1] | composite z-score [2] | composite z-score [3] | composite z-score [4] | composite z-score [5] | composite z-score [6] | composite z-score [7] | z-score [8] | composite z-score [9] | composite z-score [10]
NC(=O)NCC#Cc1ccc2c(c1)[C@]1(C(=O)N2)[C@H](C(=O)O)[C@H]2C(=O)O[C@H](c3ccccc3)[C@H](c3ccccc3)N2[C@@H]1c1ccccc1OCCO | 0.991 | 0.396 | -0.0749 | 0.776 | 0.231 | 1.99 | 1.01 | -0.765 (inactive) | 0.734 | 0.291
CC(C)(C)OC(=O)CC[C@@]1(C(=O)O)N=C(c2ccc(OCCCO)cc2)O[C@@H]1c1ccccc1CN=[N+]=[N-] | 0.761 | 0.348 | 0.0732 | 0.246 | 0.717 | 1.03 | 1.19 | 5.39 (inactive) | 0.971 | 0.259
C=CCOC(=O)[C@@H]1[C@H]2C(=O)O[C@H](c3ccccc3)[C@H](c3ccccc3)N2[C@H](c2ccc(OCCOC(=O)[C@H]3C[C@H]4C(=O)N[C@@H](CCCC[N+](C)(C)C)C(=O)N4[C@H]3c3ccc(O)cc3)cc2)[C@@]12C(=O)Nc1ccc(I)cc12 | -0.42 | 1.1 | -0.0569 | 0.528 | 1.18 | 1.31 | 1.37 | 0.369 (inactive) | 0.208 | -0.138
Cc1ccc(S[C@]2(C(=O)NC(C)C)CC(=O)N(C3Cc4ccccc4C3)[C@@H]2c2ccc(CO)cc2I)cc1 | 0.125 | -0.869 | -0.216 | -0.667 | -0.853 | 1.06 | 0.381 | -1.85 (inactive) | -0.654 | -0.858
C=CCN1C(=O)[C@@]2(O[C@@H](CCn3cc([C@H](O)c4ccccc4)nn3)[C@H]([Si](C)(C)c3ccc(OC)cc3)[C@H]2C)c2ccccc21 | -0.0119 | 0.395 | -0.036 | 0.386 | 0.501 | 1.31 | 1.01 | -1.45 (inactive) | 0.728 | -0.289
COCC(=C=CC[C@H](O)c1ccc(OCCO)cc1)C[C@H](O)COCc1ccccc1 | -0.41 | 0.0477 | -0.0762 | 0.477 | 0.189 | 0.586 | 1.03 | 0.723 (inactive) | 0.163 | 0.0505
CCCCC(CC)C(O)C1C=CC2C(=O)N(c3ccccc3)C(=O)C2N1Nc1ccc([N+](=O)[O-])cc1 (stereo not given) | -0.294 | 0.153 | 0.141 | 0.848 | 1.73 | 1.88 | 1.26 | -1.62 (inactive) | 1.1 | -0.234
CCCNC(=O)[C@@]1(c2ccc([N+](=O)[O-])cc2)CC(=O)N(C2CCCCC2)[C@@H]1c1ccc(CO)cc1I | 0.368 | 0.983 | 0.091 | 0.599 | 0.96 | 0.456 | 1.21 | -0.546 (inactive) | 0.29 | -0.0994
O=C1O[C@H](c2ccccc2)[C@H](c2ccccc2)N2[C@H]1[C@@H](C(=O)O)[C@]1(C(=O)Nc3ccccc31)[C@H]2c1ccc(O)cc1 | 1.17 | -0.122 | -0.113 | 0.338 | -0.844 | 1.85 | 0.771 | 1.28 (inactive) | -0.388 | -0.24
[N-]=[N+]=NCc1ccccc1[C@H]1OC(c2ccc(OCCCO)cc2)=N[C@@]1(CCS(=O)(=O)c1ccccc1)C(N)=O | 0.573 | 1.33 | 0.145 | 0.763 | 1.65 | 2.03 | 1.36 | 4.66 (inactive) | 0.805 | -0.0645
COc1ccc(C(O)C2C=CC3C(=O)N(C)C(=O)C3N2N2CCCCC2)cc1 (stereo not given) | -0.162 | 1.42 | 0.213 | 1 | 1.65 | 1.61 | 1.38 | 1.51 (inactive) | 0.201 | -0.283
CC(C)N1CC=CC23O[C@@H]4C=CCCOC(=O)C4[C@H]2C(=O)N(CCO)[C@@H]3C1=O (stereo not given in full) | 0.108 | 2.11 | -0.177 | -0.351 | -0.537 | -0.637 | 0.606 | -0.286 (inactive) | -0.398 | -0.0939
C=CCOC(=O)[C@H]1[C@@H]2C(=O)O[C@@H](c3ccccc3)[C@@H](c3ccccc3)N2[C@@H](c2ccc(OCCOC(=O)[C@H]3C[C@H]4C(=O)N[C@@H](Cc5ccccc5)C(=O)N4[C@H]3c3cccc(OCCO)c3)cc2)[C@]12C(=O)Nc1ccc(I)cc12 | -0.36 | 0.876 | 0.0422 | 0.66 | 0.118 | 1.35 | 1.21 | 0.633 (inactive) | 0.0086 | 0.122
CC(=O)N1Cc2ccccc2C[C@]2(N=C(c3ccc(OCCCO)cc3)O[C@@H]2c2ccccc2)C1=O | 0.864 | 0.688 | 0.0512 | 0.458 | 0.875 | 1.04 | 1.34 | -2.24 (inactive) | 0.33 | -0.238
Cc1ccc(S[C@]2(C(=O)O)CC(=O)N(Cc3ccccc3Cl)[C@@H]2c2ccc(CO)cc2)cc1 | 0.96 | -0.614 | -0.113 | 0.449 | -0.72 | 0.103 | -0.408 | -0.917 (inactive) | -0.172 | -0.0994
COC(=O)[C@@]1(Cc2ccccc2)[C@H]2c3cc(C(=O)N4CCCC4)n(C[C@H](O)CO)c3C[C@H]2CN1C(=O)c1ccccc1 | 0.52 | -0.0861 | -0.16 | 0.0518 | 1.58 | 1.99 | 1.3 | 0.593 (inactive) | 0.348 | 0.0053

Compound | composite z-score [1] | composite z-score [2] | composite z-score [3] | composite z-score [4] | composite z-score [5] | composite z-score [6] | composite z-score [7] | z-score [8] | composite z-score [9] | composite z-score [10]
COc1cc2c(cc1O)C(C)N(Cc1cc3c(cc1Br)OCO3)CC2 (stereo not given) | 0.731 | -0.192 | -0.0951 | 0.0663 | 0.511 | 0.53 | 1.5 | 0.0288 (inactive) | -0.175 | 0.0749
O=C(O)[C@H]1C[C@H]2C(=O)N3CCC[C@H]3C(=O)N2[C@H]1c1cccc(OCCO)c1 | 0.376 | 0.812 | -0.0985 | 0.178 | -0.237 | 0.337 | 1.25 | 6.19 (inactive) | -0.0791 | 0.176
CC(C)CN1C(=O)[C@@]2(c3ccc([N+](=O)[O-])cc3)CC(=O)N(CC34CC5CC(CC(C5)C3)C4)[C@@H]2c2ccc(CO)cc21 | 0.311 | -1.76 | -0.186 | -0.34 | -0.602 | 0.251 | -0.594 | 0.0918 (inactive) | 0.0959 | -0.0994
COC(=O)[C@@]1(Cc2ccccc2)[C@H]2c3cc(C(=O)N4CCCC4)n(Cc4cc(F)cc5c4OCOC5)c3C[C@H]2CN1C(=O)c1ccccc1 | 0.752 | -0.234 | 0.356 | 0.762 | 1.73 | 1.1 | 1.22 | -0.223 (inactive) | 0.929 | -0.0905
COC(=O)Cn1c(C(=O)N2CCCC2)cc2c1C[C@H]1CN(C(=O)c3ccccc3)[C@@](Cc3ccc(F)cc3)(C(=O)OC)[C@@H]21 | -0.366 | 0.281 | -0.0329 | 0.0839 | 0.358 | 2 | 1.07 | -0.566 (inactive) | 0.131 | 0.0845
CCOC(=O)C[C@H]1[C@H](OC(=O)c2ccc(-c3ccccc3)cc2)[C@@H](NC(=O)C2CCCCC2)c2cc(OCCCO)ccc2N1C(=O)c1ccccc1 | -0.539 | 0.338 | -0.0344 | 0.303 | 0.425 | 0.397 | 0.337 | -0.298 (inactive) | 0.345 | 0.103
CCCC[C@@H]1C[C@H]1[C@@H](NC(=O)c1ccccc1)c1ccc(Cl)cc1 | 1.22 | -0.657 | -0.196 | -2.08 | -2 | -0.596 | 1.36 | 1.62 (inactive) | -0.833 | -0.134
CC(C)C(O)C1C=CC2C(=O)N(C)C(=O)C2N1N(c1ccccc1)c1ccccc1 (stereo not given) | 0.626 | -0.312 | -0.0613 | -0.577 | 0.461 | 0.371 | -0.142 | -0.165 (inactive) | 0.272 | 0.0139
CN(C)CCCCNC(=O)[C@H]1C[C@H]2C(=O)N[C@@H](CCCCN(C)C)C(=O)N2[C@H]1c1cccc(OCCO)c1 | -0.852 | 1.25 | 0.0025 | 1.02 | 0.591 | 0.839 | 1.32 | -0.275 (inactive) | 0.402 | -0.381
[N-]=[N+]=NCc1ccccc1C[C@]1(C(=O)NCC(O)CO)N=C(c2ccc(OCCCO)cc2)O[C@H]1c1ccccc1CN=[N+]=[N-] (stereo not given in full) | 0.0591 | 0.696 | 0.139 | 1.14 | 0.566 | 1.34 | 1.16 | -0.799 (inactive) | 0.723 | -0.0618
CC[C@H]1C2=C3C(CC[C@H]4C(OCc5ccc(F)cc5C(F)(F)F)OC[C@](C)([C@@H]34)N(C(=O)OC(C)(C)C)C2)C2COC(=O)OCC21 (stereo not given in full) | 0.0488 | -0.377 | 0.0246 | 0.112 | 1.25 | 1.47 | 0.874 | 1.82 (inactive) | 1.73 | -0.0047
O=C1NC(=O)C2C1C=CC(C(O)c1c(F)cccc1Cl)N2Nc1ccccn1 (stereo not given) | 0.154 | 0.238 | 0.0182 | 0.474 | 0.55 | 1.53 | 0.633 | 0.569 (inactive) | -0.014 | 0.0576
NC(=O)N1C(=O)C2C(C1=O)C1C=C(c3ccc(CO)cc3)C2C(C2CC2)N1Cc1sc2ccccc2c1Cl (stereo not given) | -0.418 | 2.2 | 0.0433 | 1.17 | 1.19 | 1.6 | 1.28 | -1.27 (inactive) | 0.32 | 0.0623
C=CCN1Cc2ccccc2C[C@@]2(N=C(c3ccc(OCCCO)cc3)O[C@H]2c2ccccc2)C1=O | 0.633 | 0.604 | 0.0109 | -0.364 | 1.09 | 1.04 | 1.29 | -1.32 (inactive) | 0.383 | 0.297
O=C1O[C@@H](c2ccccc2)[C@@H](c2ccccc2)N2[C@@H](c3ccccc3OCCO)[C@]3(C(=O)Nc4ccc(C#CCCO)cc43)[C@@H](C(=O)N3CCN(c4ncccn4)CC3)[C@H]12 | -0.132 | -0.167 | -0.0004 | 0.608 | 1.34 | 1.56 | 1.13 | -2.32 (inactive) | 0.29 | -0.069
